Source: PubChem (National Center for Advancing Translational Sciences (NCATS))
The list is not random: actives were taken first. Their share in the collection is about 15%.
TDP1 cell CPT: growth inhibition of DT40 Tdp1-/-;hTDP1 cells with camptothecin (screen for TDP1 inhibitors); 420,000 compounds, 12% hits; chicken DT40 Tdp1-/-;hTDP1 cells + 20 nM CPT, ATP luminescence, 48 h; AID 686979; Potency, µM (series often up to 46.2 µM), for the others: at the top dose activity change, negative = growth inhibition, usual class: inhibitors; further: nearly all actives have a fitted effect of over 55% in size
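Cell growth measured by CellTiter-Glo luminescence after a minimum 48 h, 37 C compound exposure with 20 nM CPT in Tdp1-knockout DT40 cells stably expressing hTDP1, seeded 400/well; qHTS titration format.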
VP16 counter: inhibits Gal4-VP16 luciferase reporter, ROR gamma counter-screen; 310,000 compounds, 3.5% hits; Potency, µM (series often up to 53.6 µM), without a hit: at the top dose activity, negative = inhibition, hits mostly inhibitors; AID 2546; Drosophila S2 Gal4-VP16 UAS-luciferase, luminescence, 20 h;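 further: Gal4-VP16 expression switched on by copper sulfate through the metallothionein promoter; nearly all actives have a fitted effect of over 50% in size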
12-LOX inh: blocks human arachidonate 12S-lipoxygenase; 580,000 compounds, 1.1% hits; purified 12hLO, xylenol orange hydroperoxide absorbance; P18054; AID 1671190; Potency, µM (series often up to 108 µM), for inactives: at the top dose activity change, negative = inhibition, hits mostly inhibitors
Target sequence (P18054 whole entry, looked up): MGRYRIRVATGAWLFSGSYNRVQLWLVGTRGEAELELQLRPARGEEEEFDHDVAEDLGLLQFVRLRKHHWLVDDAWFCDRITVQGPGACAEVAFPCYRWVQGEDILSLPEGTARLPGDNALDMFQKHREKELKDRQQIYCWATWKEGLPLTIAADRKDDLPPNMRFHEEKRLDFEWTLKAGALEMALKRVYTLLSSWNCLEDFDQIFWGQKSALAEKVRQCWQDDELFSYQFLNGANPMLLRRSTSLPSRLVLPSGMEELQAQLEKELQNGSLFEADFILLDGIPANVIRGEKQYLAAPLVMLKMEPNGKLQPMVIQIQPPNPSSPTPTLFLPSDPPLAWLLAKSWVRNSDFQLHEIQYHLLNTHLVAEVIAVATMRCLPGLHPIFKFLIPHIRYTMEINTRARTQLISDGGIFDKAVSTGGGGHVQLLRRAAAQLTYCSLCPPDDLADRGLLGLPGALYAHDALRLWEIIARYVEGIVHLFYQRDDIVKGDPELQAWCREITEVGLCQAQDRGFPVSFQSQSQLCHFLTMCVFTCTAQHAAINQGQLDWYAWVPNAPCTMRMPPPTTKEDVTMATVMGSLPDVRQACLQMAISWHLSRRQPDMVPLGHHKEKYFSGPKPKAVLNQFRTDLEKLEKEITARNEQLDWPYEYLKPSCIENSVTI
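Purified human 12hLO (150 nM final) in 25 mM Hepes, 0.01% Triton X-100, pH 7.0 was preincubated 15 min at room temperature with compound. Then 40 uM arachidonic acid was added, 30 min. Hydroperoxide was read by Fe-XO absorbance ratio 573/405 nm.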
RORgamma inh: ROR gamma (mouse) transcription inhibition; Potency, µM (titrated, usually from 53.6 µM), for inactives: at the highest dose activity change, negative = inhibition, usual class: inhibitors; P51450; AID 2551; Drosophila S2 Gal4-RORgamma UAS-luciferase reporter, 20 h; 310,000 compounds, 5.4% hits; further: nearly all actives have a fitted effect of over 60% in size
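Drosophila Schneider cells stably carrying a metallothionein-driven Gal4 DBD–ROR gamma fusion and a UAS-Photinus luciferase reporter were exposed to compound for 1 hr, then induced with copper sulfate (700 uM final) for 20 hr at ambient temperature before luminescence reading.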
TDP1 cell noCPT: qHTS for Inhibitors of human tyrosyl-DNA phosphodiesterase 1 (TDP1): qHTS in cells in absence of CPT; 420,000 compounds, 15% hits; Potency, µM (titrated, usually from 46.2 µM), for inactives: at the highest dose activity change, negative = growth inhibition, hits mostly inhibitors; DT40 Tdp1-/- hTDP1 cells, no CPT, ATP luminescence, 48 h; further: nearly all actives have a fitted effect of over 55% in size
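A cellular qHTS used chicken DT40 cells lacking endogenous Tdp1 but carrying stably transfected human TDP1. Compounds were applied without camptothecin, and cell growth kinetics were judged by ATP-dependent luminescence after ≥48 hr.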
ELG1 DNA repair: ELG1-dependent DNA repair inhibition; HEK293T ELG1-luciferase reporter, luminescence, 16 h; DNA damage induced by 5-fluorouridine; Potency, µM (series often up to 46.1 µM), for the others: top-dose activity change, negative = inhibition, hits mostly inhibitors; 330,000 compounds, 2.3% hits; AID 504467; further: nearly all actives have a fitted effect of over 55% in size
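Quantitative HTS, concentration-response format. 2,000 cells/well co-treated with 5-fluorouridine and compound, 16 hr in 5% CO2 at 37 °C; ONE-Glo luminescence read after 30 min.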
* hit, by the source's call; ? = inconclusive; . = not tested or not shown; [ ] = dose if it differs, or a comment. The call rests on the fitted dose curve; in most records, active means well fitted curve in the direction sought with a large enough effect; inconclusive means small, poorly fitted or top-dose-only effect, or another doubt; inactive means no such curve, though single readings can be large; an effect the other way counts as inactive or inconclusive. On the % scale 0 is the no-effect control and ±100 the full control effect; potency means the concentration at half of the fitted maximal effect.

SMILES	TDP1 cell CPT	VP16 counter	12-LOX inh	RORgamma inh	TDP1 cell noCPT	ELG1 DNA repair
O=C(Cn1nc(Cc2cccnc2)c2ccccc2c1=O)N1CCN(c2ccc(F)cc2)CC1	?	.	0%	.	23µM*	.
Cc1ccc(CN2C(=O)COC[C@H]2C(=O)NCc2ccco2)cc1	.	.	19%	.	.	.
COc1ccc(-c2ccc(NS(=O)(=O)c3cccc([N+](=O)[O-])c3)cc2)nn1	?	-1%	-28%	26%	?	12%
Cc1ccnc(SCC(=O)N2CCc3ccccc32)n1	-11%	-14%	1%	13%	-12%	?
COC(=O)CCCNC(=O)C12CC3CC(CC(C3)C1)C2	.	.	-21%	.	.	.
Cc1ccc(/C=C2\CCC3=C2OC(N)=C(C#N)C3c2ccc(C)cc2)cc1 (configuration not stated)	4.6µM*	-2%	.	-1%	6.5µM*	?
CCOC(=O)/C(C#N)=C/c1ccc(Br)s1	.	.	1%	.	.	.
CCN(CC)CCOc1nnc(-c2ccc(OC)cc2)c2ccccc12	?	-11%	0%	-9%	?	-19%
Cc1ccc(-c2noc(CCC(=O)N3CCN(c4cc(C)ccc4C)CC3)n2)cc1	-15%	.	-29%	.	-19%	10%
CC(Sc1nc(N)cc(N)n1)C(=O)c1ccc(F)c(F)c1 (configuration not stated)	.	.	-14%	.	.	.
Nc1ccc(Cl)cc1[N+](=O)[O-]	.	0%	.	39%	.	.
Cc1ccc(C)c(N2CCN(CCCNC(=O)c3cnn(-c4cccc(Cl)c4)c3C3CCN(C(=O)OC(C)(C)C)CC3)CC2)c1	4.6µM*	.	?	.	5.8µM*	.
CC(OC(=O)c1ccc2c(c1)NC(=O)CS2)C(=O)NC(C)(C)C (configuration not stated)	.	.	5%	.	.	.
CCOC(=O)c1cccc(Nc2cc(C)nc(C)n2)c1	?	.	-23%	.	16µM*	.
COc1ccccc1C(=O)N1CCN(c2cccc(Cl)c2)CC1	1.8µM*	-10%	6%	3%	1.6µM*	2%
Cc1cc2oc(C(=O)N(Cc3ccco3)Cc3ccccc3Cl)c(C)c2cc1C	?	.	-19%	.	15µM*	.
Cn1c(=O)c2c(nc(CN3CCN(Cc4ccccc4)CC3)n2CC(N)=O)n(C)c1=O	.	.	-22%	.	.	.
Cc1nnc(C)c2c(C)n(C(C)c3ccccc3)c(C)c12 (configuration not stated)	16µM*	-8%	-7%	-2%	12µM*	-18%
CN(Cc1ccsc1)C(=O)CCc1ccsc1	.	.	0%	.	.	.
CC(C)(C)OC(=O)N1CCC(c2c(C(=O)NCc3ccco3)cnn2-c2ccc(F)cc2F)CC1	23µM*	.	-13%	.	?	.
Cc1cc(C)c(CC(=O)O)c(C)c1	.	.	1.6µM*	.	.	.
O=S1(=O)CC(N2CCC(Cc3ccccc3)CC2)CN1Cc1ccc(F)cc1 (configuration not stated)	26µM*	.	?	.	13µM*	.
COc1ccc(/C=C/c2nc(C#N)c(N3CCC(C)CC3)o2)cc1OC	16µM*	.	-24%	.	23µM*	.
CCN1C(=O)[C@@H]2[C@@H](c3ccc(SC4CCCCC4)c(OC)c3)N3CCC[C@@]3(C(=O)OC)[C@@H]2C1=O	23µM*	.	?	.	?	-10%
O=C1CN(CC(=O)Nc2cccc3ncccc23)CCN1	.	.	16%	.	.	.
SMILES	TDP1 cell CPT	VP16 counter	12-LOX inh	RORgamma inh	TDP1 cell noCPT	ELG1 DNA repair
COc1cc(/C=C2/C(=N)N3C=CSC3=NC2=O)ccc1OCCCOc1c(C)cccc1C	-27%	?	4%	11µM*	?	8%
CC(=O)NC1CCN(C(=O)c2coc(COc3ccc4c(c3)OCO4)n2)C1 (configuration not stated)	.	.	93%	.	.	.
CCCCN(CCCNC(=O)c1cc(Nc2ccc(OC)cc2)nc2ccccc12)Cc1ccccc1	21µM*	.	-23%	.	16µM*	.
CCOc1ccc(CN2CCc3nc(Nc4ccc(OC)cc4OC)ncc3C2)cc1	21µM*	.	-13%	.	?	.
O=C(c1cc(F)ccc1Cl)N1C[C@@H](CO)[C@H](c2ccccn2)C1	.	.	1%	.	.	.
COc1ccc(Nc2ccccc2N)cc1	?	?	?	?	21µM*	?
CC(C)NC(=O)C1(C)CCN1Cc1ccc(C(F)(F)F)cc1 (configuration not stated)	?	.	-19%	.	?	.
Cc1ccc(N=C/C(=C/Nc2ccc(C)cc2)[N+](=O)[O-])cc1	.	.	4%	.	.	.
COCCNC(=O)c1ccc(-c2nc(CS(=O)c3ccc(C)cc3)c(C)o2)cc1 (configuration not stated)	.	.	-79%	.	.	.
Cc1occc1C(=O)Nc1nc(CC(=O)Nc2ccc3c(c2)Cc2ccccc2-3)cs1	.	.	-1%	.	.	.
CCn1c(=NC(=O)CS(=O)(=O)c2ccccc2)sc2cccc(OC)c21	?	.	?	.	13µM*	?
N#Cc1nc(-c2ccc(S(=O)(=O)N3CCCCCC3)cc2)oc1NCc1ccco1	.	.	-2%	.	.	.
O=C([C@@H]1C[C@H](F)CN1C(=O)Cc1ccc(F)cc1)N1CCCCC1	.	.	-1%	.	.	.
Cc1c(-c2ccccc2)c(=O)oc2ccc(OS(=O)(=O)c3ccccc3)cc12	.	.	23%	.	.	.
COc1cccc(Cn2cnc(-c3ccccc3OC)c2-c2ccco2)c1	18µM*	.	?	.	18µM*	.
COc1ccc(CCC(=O)NCc2ccccc2OC)cc1	-14%	-7%	-2%	-10%	5%	-9%
